# Reference: PubChem BioAssay (NCI)
# Compounds without any hit were thinned out: in the full panel of roughly 83,000, 20% have a hit.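 Cell lines were cultured in 96-well plates, exposed to a single compound concentration, and assessed for percent growth 48 hours later.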 Unmarked numbers belong to inactive results. The source made the active and inactive calls. The calls were made as follows: active = growth percent below 10; inactive = the rest.
# Legend:
# Experiment in all cases: NCI-60 one-dose screen, 48 h (100 = growth as untreated, 0 = no growth, -100 = all killed)
# SR leukemia = settings: 10 µM
# OVCAR-8 ovarian = settings: 10 µM
# OVCAR-5 ovarian = settings: 10 µM
# SK-OV-3 ovarian = settings: 10 µM
# IGROV1 ovarian = settings: 10 µM
# OVCAR-3 ovarian = settings: 10 µM
# HS 578T breast = settings: 10 µM
# NCI/ADR-RES ovarian = settings: 10 µM
# T-47D breast = settings: 10 µM
# BT-549 breast = settings: 10 µM
# MDA-MB-435 melanoma = settings: 10 µM
# MCF7 breast = settings: 10 µM unless noted
# HCT-116 colon = settings: 10 µM
# HCC-2998 colon = settings: 10 µM
# KM12 colon = settings: 10 µM
# RPMI-8226 leukemia = settings: 10 µM
# OVCAR-4 ovarian = settings: 10 µM
# SW-620 colon = settings: 10 µM
SMILES,growth (SR leukemia) [%],growth (OVCAR-8 ovarian),growth (OVCAR-5 ovarian),growth (SK-OV-3 ovarian),growth (IGROV1 ovarian) [%],growth (OVCAR-3 ovarian),growth (HS 578T breast),growth (NCI/ADR-RES ovarian),growth (T-47D breast) [%],growth (BT-549 breast),growth (MDA-MB-435 melanoma),growth (MCF7 breast),growth (HCT-116 colon),growth (HCC-2998 colon),growth (KM12 colon),growth (RPMI-8226 leukemia),growth (OVCAR-4 ovarian),growth (SW-620 colon)
COc1cc2nc3cc([N+](=O)[O-])ccc3c(Cl)c2cc1OC,91.7,88.2%,86.3%,106%,89.7,123%,112%,103%,83.2,51.3%,93.2%,83%,95.7%,106%,110%,,,
COc1ccc(C2(O)CCCCC2)cc1,,107%,111%,107%,111,116%,93.5%,104%,98.2,112%,107%,102%,99.1%,104%,107%,95.6%,112%,102%
COc1cc(/C=C/C(=O)c2ccccc2)cc(OC)c1OC,,59.8%,66.6%,79%,98.6,59%,106%,43.1%,91.4,72%,13.7%,9.65% (active),20.6%,94.3%,12.6%,24.3%,65%,12.3%
S=C1NCc2cncnc2N1,,104%,97.8%,102%,111,112%,105%,106%,105,100%,101%,93.4%,99.1%,106%,106%,102%,105%,109%
COc1ccc(/C(C#N)=C2C=C/C(=N/O)c3ccccc3\2)cc1,,18.9%,27.3%,-6.21% (active),22.3,1.6% (active),35.1%,15.9%,64.8,31%,-57% (active),13.1%,5.12% (active),-11.4% (active),3.23% (active),32.1%,35.8%,20.1%
COC(=O)C(C)Oc1ccc(OC#N)cc1 (stereo unspecified),,104%,94.5%,103%,105,105%,90.1%,99.9%,,120%,102%,98%,108%,105%,99.8%,103%,95.8%,95.6%
Nc1nc2c(c(-c3nc(N)nc4c3CCc3ccccc3-4)n1)CCc1ccccc1-2,,56.8%,113%,87.2%,109,115%,80.3%,101%,,109%,109%,95.4%,105%,114%,105%,105%,101%,101%
CC(C)(C)n1nc(C2CC2)c(Br)c1NC(=O)c1ccccc1F,,101%,104%,94.5%,99.3,117%,94.9%,103%,108,,102%,95.7%,109%,106%,98.5%,96.7%,87.1%,105%
CN(C)CCN(C)CC(C)(C)C(=O)/C=C/c1ccc(Cl)cc1,,-35.4% (active),3.63% (active),5.56% (active),15.6,10.4%,-4.14% (active),-36.1% (active),,-34.5% (active),0.434% (active),-8.84% (active),-92.1% (active),-92.9% (active),-23.7% (active),-24.1% (active),7.86% (active),-24.2% (active)
O=[N+]([O-])c1ccc(-c2noc(-c3cccs3)n2)cc1,,86.6%,98.5%,95.2%,96,106%,60.3%,82.4%,,78.3%,94.2%,63.2%,47.5%,99.9%,88.5%,96.5%,71.6%,90.4%
CC(=O)Cc1cc(-c2cc(CC(C)=O)[nH]n2)n[nH]1,,98.5%,90.2%,90.9%,104,111%,93.2%,96.7%,,88.4%,103%,,103%,112%,105%,109%,101%,98.5%
CCOC(=O)C(C#N)Cc1ccccc1 (stereo unspecified),,115%,103%,123%,114,117%,112%,117%,107,117%,109%,,112%,118%,133%,101%,114%,117%
CCOC(=O)/C(=C/c1ccc(OC)cc1)N(CC)CC,,99.9%,113%,116%,106,106%,93.7%,107%,92.6,108%,110%,103%,101%,,104%,102%,116%,103%
Cc1cc2nc(CC(=O)c3ccccc3)c(=O)[nH]c2cc1C,,94.7%,116%,102%,91.9,109%,73.8%,94.6%,,89.6%,106%,78.1%,80.3%,110%,100%,103%,102%,94.3%
Cc1cc(=O)cc(C)n1-c1ccccc1,,109%,98.3%,94.7%,114,120%,113%,98.9%,91.7,,110%,94.4%,98.4%,107%,104%,97.6%,100%,107%
COC(=O)c1cc(-c2ccc(Cl)c(Cl)c2)[nH]c(=O)c1C#N,,101%,99.2%,103%,110,116%,74.9%,105%,,104%,104%,89.1%,,117%,109%,112%,103%,99.1%
CC1(O)OC(COc2ccc(Cl)cc2)COC1O (stereo unspecified),,100%,111%,116%,113,116%,95.5%,103%,,112%,106%,90.4%,103%,109%,108%,109%,99.1%,101%
O=C(Cc1nc2ccc([N+](=O)[O-])cc2nc1CC(=O)c1ccccc1)c1ccccc1,,50%,89.6%,103%,79.2,60.1%,51.6%,29.8%,,37.3%,63.3%,30.1%,34.8%,89%,39.4%,42.9%,34.3%,62.6%
CCOC(=O)c1cc(/C=C/c2cccc(Cl)c2)on1,,99.5%,101%,111%,93.9,99.1%,76.4%,91%,,87.2%,83%,13.9%,-57.7% (active),97.2%,57.4%,4.16% (active),83.7%,84.2%
O=C(O)/C=C/C(=O)NCc1ccccc1,,108%,107%,112%,98.4,109%,113%,102%,98.5,104%,101%,91.9%,106%,95.7%,104%,94.7%,107%,
